D2 antag: HTS Assay for Allosteric Antagonists of the Human D2 Dopamine Receptor: Primary Screen for Antagonists; AID 485344, 2010; 2% of 340,000 active; HEK293 TREx D2 cells, calcium flux, dopamine EC80; D(2) dopamine receptor (Homo sapiens), P14416; inhibition, % at 10 µM; in the data active = inhibition above about 30%; inactive = below that, where a call was filed; also: 0% is about no effect
Target sequence (P14416 whole entry, looked up): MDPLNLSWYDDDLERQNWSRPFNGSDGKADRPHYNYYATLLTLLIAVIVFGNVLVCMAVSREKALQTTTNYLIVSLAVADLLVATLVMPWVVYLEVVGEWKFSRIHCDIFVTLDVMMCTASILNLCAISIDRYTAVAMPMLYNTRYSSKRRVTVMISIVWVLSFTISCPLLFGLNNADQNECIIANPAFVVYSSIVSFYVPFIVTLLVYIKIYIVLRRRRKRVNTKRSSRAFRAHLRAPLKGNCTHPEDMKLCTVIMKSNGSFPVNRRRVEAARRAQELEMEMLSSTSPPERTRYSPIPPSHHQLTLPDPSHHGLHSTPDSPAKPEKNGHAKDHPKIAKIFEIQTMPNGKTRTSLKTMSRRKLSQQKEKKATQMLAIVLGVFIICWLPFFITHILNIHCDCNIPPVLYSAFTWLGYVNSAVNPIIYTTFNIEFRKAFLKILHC
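In this primary screen, negative modulation is detected by tracking calcium flux after an EC80 dopamine challenge in inducible HEK293 T-REx D2 cells preexposed to test compound for 180 s.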
D2 PAM-1: Beta-Arrestin HTS for Positive Allosteric Modulators of the Human D2 Dopamine Receptor: Potentiators. AID 624464, 2012. 0.23% of 360,000 active. D(2) dopamine receptor (Homo sapiens), P14416. potentiation, % (concentration not given with the values). DiscoveRx D2 beta-arrestin cells, luminescence, 90 min; 100% = 57 uM dopamine signal; in the data active = potentiation above about 50%
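D2 cells co-treated with compound plus 50 nM dopamine (EC20) for 90 min at 37 deg C to detect potentiation. Beta-arrestin recruitment was read as enzyme-fragment luminescence after 1 h at ambient temperature. Full response was set by 57 uM dopamine.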
D2 ag-1: Beta-Arrestin HTS for Positive Allosteric Modulators of the Human D2 Dopamine Receptor: Agonists. 0.084% of 360,000 active. DiscoveRx PathHunter D2 beta-arrestin, luminescence, 90 min; 100% = 57 uM dopamine signal. activation, % (test concentration not listed). D(2) dopamine receptor (Homo sapiens), P14416. AID 624465, 2012; in the data active = activation above about 40%
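Agonist mode: compounds alone added to overnight-plated D2 PathHunter cells for 90 min at 37 C, with 57 uM final dopamine (EC100) defining full response. Beta-arrestin recruitment detected by chemiluminescent reagent, read after 1 h at ambient temperature.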
D2 ag-2: HTS Assay for Allosteric Agonists of the Human D2 Dopamine Receptor: Primary Screen for Agonists | D(2) dopamine receptor (Homo sapiens), P14416 | HEK293 T-REx D2 cells, calcium flux agonist mode | activation, % at 2 µM | 0.53% of 340,000 active | AID 485358, 2010;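 active = activation over 3 SD above normal in the single-dose calcium agonist read, cut at about 30% in these data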; also: 0% is about no effect
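Tetracycline-induced HEK293 T-REx cells with force-coupled D2 receptor, plated overnight at 30 C, loaded with no-wash calcium dye. After a 10 s baseline, compound was pin-added and calcium flux read kinetically for 180 s; calcium rises flagged agonists.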
D2 PAM-2: HTS Assay for Positive Allosteric Modulators of the Human D2 Dopamine Receptor: Primary Screen for Potentiators; D(2) dopamine receptor (Homo sapiens), P14416; HEK293 T-REx D2, calcium flux, EC20 dopamine potentiation; potentiation, % at 10 µM; 0.34% of 340,000 active; AID 485347, 2010;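 active = potentiation over 3 SD above the plate norm, cut at about 30% in these data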; also: 0% is about no effect
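Potentiation of an EC20 dopamine calcium response measured kinetically over 180 s, after a preceding 180 s compound-only read flagging agonists. Cells: inducible Hek293 Trex D2 line, 4000/well, cultured overnight at 30 C before dye loading.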
Starred values were filed as active, the others as inactive; ? = inconclusive; / = not tested or not shown. Only some compounds are listed: those with a hit (about 2.4% of all), similar ones and a draw of the others.

SMILES	D2 antag	D2 PAM-1	D2 ag-1	D2 ag-2	D2 PAM-2
CCOC(=O)c1cnc(-n2nc(C)cc2C)nc1Nc1ccccc1OC	6.1	/	/	-0.4	8.6
Cc1c(NC(=O)COc2cccc(F)c2)c(=O)n(-c2ccccc2)n1C	10.5	16.5	1.2	0.9	-4.4
O=C(NCc1cccnc1)c1ccc(-c2cccc(Cl)c2Cl)o1	59.1*	-28.8	-3.4	1.6	9.9
COc1cc(/C=C2/SC(=Nc3ccc(O)cc3)NC2=O)cc(OC)c1O	2.8	5.1	8.5	51.3*	-24.9
CCn1cc(C(=O)Nc2ccc(C(C)C)cc2)c2cc(OC)c(OC)cc2c1=O	/	/	/	0.0	-7.3
O=C(NNC(=O)c1ccccc1Cl)c1cccs1	-6.1	-20.8	-2.9	/	32.4*
O=S(=O)(/C=C/c1ccccc1)Nc1ccc2c(c1)OCO2	34.3*	1.3	-1.4	-0.2	15.9
Cc1ccc2oc(=O)cc(CN3CCN(C/C=C/c4ccccc4)CC3)c2c1	58.4*	-21.5	-3.1	-0.7	-18.2
O=c1[nH]c(/C=C/c2cccc3ccccc23)nc2ccccc12	3.2	-12.6	-4.4	-0.6	-0.3
O=S(=O)(Nc1cccc2ccccc12)c1cccs1	-17.2	0.8	90.5*	-0.2	-1.8
CCOC(=O)c1c(N)n(-c2ccc(CC)cc2)c2nc3ccccc3nc12	/	/	/	-2.0	1.1
CCCCOc1ccccc1N1CCN(CCCN2C(=O)C3CCCN3C2=O)CC1 (stereo not drawn)	76.2*	3.7	-2.5	0.8	-23.7
CCN(CC)CCn1c(NCc2cccc(OC)c2)nc2ccccc21	44.4*	-38.9	-5.5	0.2	-19.3
COCCCNC(=O)CN(c1cc(Cl)ccc1OC)S(=O)(=O)c1ccc(C)c([N+](=O)[O-])c1	1.2	-2.1	-3.5	-0.3	10.1
COc1cc(C)nc(NCc2ccccc2)n1	23.1	-12.5	-2.3	0.3	-5.4
CCN(CC)CC(=O)Nc1cc(N(C)C)nc2ccccc12	1.3	-7.2	-1.8	-0.3	-12.7
Cc1ccc2cc(C#N)c(SCC(=O)NCC3CCCO3)nc2c1 (stereo not drawn)	5.8	-33.3	-3.5	-0.5	0.5
N#Cc1ccc(Oc2ccc(C#N)c(C#N)c2)cc1C#N	/	-10.0	-2.9	/	/
CC(C)n1cc(C(=O)c2ccccc2O)cc(C#N)c1=O	-8.1	-8.9	-2.9	0.2	-2.4
O=C(NCCCNCCCNC(=O)c1ccccn1)c1ccccn1	74.1*	-25.4	-0.7	-0.2	3.7
COc1cc(/C=C2/C(=N)N3C(SC)=NSC3=NC2=O)ccc1OC(=O)c1ccco1	-5.3	-8.1	-7.2	0.3	-9.8
CSc1oc(-c2ccco2)nc1S(=O)(=O)c1ccccc1	3.6	-4.1	-3.7	0.4	-6.5
CC(C)=C1C2CCC1C(C(=O)NCCc1ccccc1)C2C(=O)O (stereo not drawn)	-37.7	-9.8	0.6	39.4*	-10.8
COc1ccc(C2c3cccn3CCN2S(=O)(=O)c2ccccc2[N+](=O)[O-])cc1OC (stereo not drawn)	/	/	/	1.0	11.7
CC1CCC(=NNC(=O)Cc2cccn2C)CC1 (stereo not drawn)	2.3	4.2	3.5	2.5	-2.7
SMILES	D2 antag	D2 PAM-1	D2 ag-1	D2 ag-2	D2 PAM-2
COCc1c(C(=O)NC2CCCCCC2)oc2ccccc12	10.3	10.4	?	31.2*	-26.6
CCOc1ccc(NC(=O)CN2CCN(c3ccccc3C)CC2)cc1S(=O)(=O)N1CCCC1	34.7*	-27.8	-0.5	0.6	-26.4
CCCOc1ccccc1N/C(N)=N/c1nc(C)cc(C)n1	30.9*	-10.3	0.0	1.3	-8.4
O=C(CSc1ccc(Br)cc1)Nc1cccc(S(=O)(=O)N2CCOCC2)c1	13.6	5.3	0.6	0.0	-7.7
CC(C)(C)c1ccc(C(=O)NCCCNC(=O)c2ccco2)cc1	12.8	-3.5	-2.6	0.2	-3.0
CCOc1ncccc1C(=O)Nc1nnc(C2CC2)s1	-26.8	-22.7	0.3	2.3	37.0*
Cc1c(NC(=O)c2cccc(NC(=O)Cc3ccc(Cl)cc3)c2)c(=O)n(-c2ccccc2)n1C	32.7*	-1.0	-1.6	0.4	0.7
C=CCSc1nnc2c(n1)OC(c1cccnc1)Nc1ccccc1-2 (stereo not drawn)	-3.3	53.4*	2.5	0.1	-4.7
Cc1ccccc1NC(=O)c1ccc(Cn2cc([N+](=O)[O-])cn2)o1	32.1*	0.0	-6.1	-0.5	-1.7
CCS(=O)(=O)N1Cc2ccccc2CC1C(=O)N(C)CC(=O)Nc1cccc(F)c1 (stereo not drawn)	40.5*	-10.3	-5.4	1.0	-5.7
CCCC(C)(C)C(=O)N1CCC1(C)C(=O)NS(=O)(=O)c1ccc(Cl)cc1 (stereo not drawn)	/	-6.2	1.4	/	/
CCC(C)c1ccccc1NC(=O)COC(=O)c1ccc2[nH]c3c(c2c1)CCCC3 (stereo not drawn)	70.5*	14.2	5.0	-0.4	-17.1
CC1CCCCN1C(=O)Cn1ncc2c3ccccc3n(Cc3ccccc3F)c2c1=O (stereo not drawn)	/	/	/	0.4	3.6
Cc1cccc(C)c1NC(=O)CN(C)C(=O)c1ccc(COc2ccccc2)cc1	18.2	-0.4	-3.1	-0.5	5.0
CSc1ccc(CN2CCC(Cc3ccccc3)CC2)cc1	30.8*	-83.2	-2.0	-1.0	-16.7
CCN(CC)Cc1ccccc1CNC(=O)c1cccc(S(=O)(=O)Nc2ccc3c(c2)OCO3)c1	74.5*	-2.4	-0.3	0.6	-35.9
CCOc1cccc(N2C(=O)CC(NNC(=O)c3ccc(Br)o3)C2=O)c1 (stereo not drawn)	38.1*	-5.5	-2.0	-0.6	10.4
NS(=O)(=O)c1ccc(N2CCN(C(=O)C3COc4ccccc4O3)CC2)nc1 (stereo not drawn)	34.8*	7.1	-0.8	-0.8	1.1
CC(C)(C)S(=O)N1Cc2ccc(CO)cc2[C@@H]1CCO (stereo partly drawn)	/	4.7	-2.1	/	/
Cc1sc(NC(=O)/C=C/c2ccco2)c(C(=O)O)c1C	9.9	-5.8	-2.4	-0.2	0.3
O=C(C1COc2ccccc2O1)N1CCN(c2ccc(C(F)(F)F)cn2)CC1 (stereo not drawn)	/	-8.5	2.2	/	/
COc1ccc(C2CC(=O)c3cc(-c4nc(-c5cccc([N+](=O)[O-])c5)cs4)c(=O)n(-c4ccc(C)c(C)c4)c3C2)cc1 (stereo not drawn)	/	/	/	1.1	-7.3
COc1cccc(/C=C2\N=C(C3CCCCC3)OC2=O)c1OC	1.7	-3.6	-0.3	0.3	45.4*
COc1cc(C)c(/C=C(\C#N)C(=O)Nc2ccc(C)cc2)cc1C(C)C	74.7*	-15.8	-4.8	0.3	-20.1
COc1cc(-c2nnc(-c3cc(OC)c(OC)c(OC)c3)o2)cc(OC)c1OC	8.4	2.1	0.2	/	-3.9
Brc1ccc(-c2cn3nc4c(nc3n2)CCCC4)cc1	7.8	-10.1	-1.1	0.5	-7.2

Compound activity as filed in PubChem BioAssay.
